About 83,000 compounds went through this panel and 20% of them were active in at least one assay; those are over-represented in the sample as a whole.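 Method: cells in 96-well plates; compound added at one concentration; 48 h incubation; percent growth measured; values under 10 scored active.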 A number with no mark means an inactive call. Activity calls are given as the source filed them.
Legend:
Assay in all cases: NCI-60 one-dose screen, 48 h (100 = growth as untreated, 0 = no growth, -100 = all killed)
Conditions in all cases: 10 µM unless noted
[1] = tested on: NCI-H23 lung
[2] = tested on: NCI-H226 lung
[3] = tested on: NCI-H322M lung
[4] = tested on: HOP-62 NSCLC
[5] = tested on: NCI-H460 lung
[6] = tested on: HOP-92 NSCLC
[7] = tested on: NCI-H522 lung
[8] = tested on: A549/ATCC NSCLC
[9] = tested on: 786-0 renal
[10] = tested on: COLO 205 colon
[11] = tested on: DU-145 prostate
[12] = tested on: K-562 leukemia
[13] = tested on: MALME-3M melanoma
[14] = tested on: MDA-MB-231 breast
[15] = tested on: RXF 393 renal
[16] = tested on: SF-268 CNS
[17] = tested on: SF-295 CNS
[18] = tested on: SF-539 CNS
[19] = tested on: UACC-257 melanoma
[20] = tested on: M14 melanoma

| Compound | growth [1] | growth [2] | growth [3] | growth [4] | growth [5] | growth [6] | growth [7] | growth [8] | growth [9] | growth [10] | growth [11] | growth [12] | growth [13] | growth [14] | growth [15] | growth [16] | growth [17] | growth [18] | growth [19] | growth [20] |
| --- | --- | --- | --- | --- | --- | --- | --- | --- | --- | --- | --- | --- | --- | --- | --- | --- | --- | --- | --- | --- |
| Cc1ccc(N2CCN(C(C)C(N)=O)CC2)cc1 (stereo not given) | 104% | 109% | 116% | 109% | 121% | 123% | 90.7% | 113% | 103% | 122% | 116% | 114% | 107% | 102% | 111% | 100% | 103% | 110% | 127% | 99.2% |
| O=C(NS(=O)(=O)c1ccccc1)n1cc(-c2ccncc2)c(-c2ccc(Cl)c(O)c2)n1 | 104% | 103% | 103% | 119% | 107% | 99.6% | 85.4% | 98.3% | 100% | 111% | 104% | 88.9% | 27.6% | 112% | 107% | 97.7% | 107% | 97.6% | 91.6% | 34.2% |
| CC(C)(C)Nc1c(-c2cccs2)nc2ncccn12 | 96.6% | 90.6% | 98.7% | 104% | 102% | 98.8% | 80.3% | 98.1% | 104% | 110% | 105% | 86.5% | 99.9% | 108% | 98.9% | 97.5% | 99.5% | 97.5% | 90.5% | 106% |
| Brc1cccc(-c2cc(-c3ccc4nccnc4c3)[nH]n2)c1 | 46.5% [25 µM] | 22.4% [25 µM] | 50.5% [25 µM] | 30.1% [25 µM] | 4.81% [25 µM] (active) | 55.5% [25 µM] | -5.69% [25 µM] (active) | 31.2% [25 µM] | 35.1% [25 µM] | -24.7% [25 µM] (active) | 17.7% [25 µM] | 11.9% [25 µM] | 59.2% [25 µM] | 28.3% [25 µM] | -12.8% [25 µM] (active) | 41.1% [25 µM] | 7.1% [25 µM] (active) | -35.2% [25 µM] (active) | 91.2% [25 µM] | 23.5% [25 µM] |
| O=S(=O)(NCCCNc1nccc(-n2ccc3cccnc32)n1)c1cccc(C(F)(F)F)c1 | 108% | 104% | 106% | 112% | 104% | 106% | 98.1% | 101% | 102% | 108% | 101% | 100% | 112% | 106% | 103% | 95.5% | 112% | 109% | 108% | 107% |
| CC1CN(c2oc(-c3ccccc3)nc2C#N)CC(C)O1 (stereo not given) | 112% | 92% | 99.1% | 103% | 99.7% | 123% | 99.4% | 104% | 99.6% | 116% | 99.7% | 97.6% | 102% | 101% | 104% | 98.2% | 99.1% | 98.6% | 103% | 99.3% |
| O=C(CN1CCN(c2cc3c(cc2F)c(=O)c(C(=O)N/N=C/c2ccccc2O)cn3C2CC2)CC1)N/N=C\c1ccccc1O | 28.2% | 36.4% | 25.4% | 24.5% | 0.87% (active) | 52% | 22.6% | 17.8% | 7.83% (active) | 17.4% | 21.2% | 8.3% (active) | 22.3% | 25.3% | 27.9% | 16.6% | 21.5% | 11.1% | 20% | -27.6% (active) |
| COc1ccc(-c2cnoc2-c2ccc(OC)cc2O)cc1 | 29.9% | 78.8% | 74.6% | 36.9% | 7.27% (active) | 52.1% | -16% (active) | 40.9% | 44.5% | 72.4% | 30.9% | 25% | 41.1% | 45.8% | 23.9% | 39.9% | 26.9% | 19.7% | 56.7% | 14.9% |
